Most compounds without a hit are left out; they make up all but 2.9% or so of the library.
rCAG binder: molecules binding r(CAG) RNA repeats; inhibition, % at 3 µM; actives 1.3% (n = 370,000); r(CAG) RNA repeat, TO-PRO-1 dye displacement fluorescence;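 active means inhibition above the plate cutoff, the mean of all test compounds on that plate plus 3 SD, cut at about 35% in these data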;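 further: higher means more dye released from RNA so lower well fluorescence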
PAFAH2 FP inh: inhibitors of human PAFAH2 | Q99487 | recombinant PAFAH2, FP-rhodamine activity probe, fluorescence polarization | inhibition, % at 3.39 µM | actives 0.99% (n = 340,000) | AID 492956;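 active means inhibition above the mean over all tested compounds plus 3 SD, cut at about 30% in these data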;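 further: inhibitors block probe labeling of enzyme so polarization drops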
PAFAH1B2 FP inh: inhibitors of human PAFAH1B2; recombinant PAFAH1B2, FP-rhodamine activity probe, fluorescence polarization; actives 1.2% (n = 340,000); inhibition, % at 3.39 µM; P68402;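 active means inhibition above the mean of all tested compounds plus 3 SD, cut at about 24% in these data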
Target sequence (P68402 whole entry, looked up): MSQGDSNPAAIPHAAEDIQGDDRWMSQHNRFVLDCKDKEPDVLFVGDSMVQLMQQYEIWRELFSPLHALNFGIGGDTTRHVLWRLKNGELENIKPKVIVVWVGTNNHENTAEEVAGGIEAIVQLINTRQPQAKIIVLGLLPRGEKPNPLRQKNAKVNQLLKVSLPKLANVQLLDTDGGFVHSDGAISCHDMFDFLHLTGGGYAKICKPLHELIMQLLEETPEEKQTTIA
EBNA-1 inh: blocks EBNA-1 binding to DNA; actives 0.34% (n = 300,000); inhibition, % at 14.8 µM; EBNA-1 DNA binding, fluorescence polarization; in the data active means inhibition above about 28%
PAFAH1B3 FP inh: blocks human PAF acetylhydrolase 1B catalytic subunit 3 | Q15102 | recombinant PAFAH1B3, FP-rhodamine probe, fluorescence polarization | inhibition, % at 3.39 µM | actives 0.28% (n = 340,000);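 active means inhibition above the screen-wide average of all tested compounds plus 3 SD, cut at about 25% in these data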
Target sequence (Q15102 whole entry, looked up): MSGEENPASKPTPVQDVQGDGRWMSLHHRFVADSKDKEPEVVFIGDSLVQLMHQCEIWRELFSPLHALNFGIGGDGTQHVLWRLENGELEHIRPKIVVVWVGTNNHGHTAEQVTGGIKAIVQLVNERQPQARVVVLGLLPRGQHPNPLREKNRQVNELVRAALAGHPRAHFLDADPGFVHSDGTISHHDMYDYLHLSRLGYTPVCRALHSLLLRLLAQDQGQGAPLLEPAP
ZTA counter: blocks Epstein-Barr virus ZTA, an EBNA-1 counter-screen | P03206 | ZTA-DNA binding, fluorescence polarization | inhibition, % at 11 µM | actives 0.15% (n = 320,000); in the data active means inhibition above about 33%
Target sequence (P03206 whole entry, looked up): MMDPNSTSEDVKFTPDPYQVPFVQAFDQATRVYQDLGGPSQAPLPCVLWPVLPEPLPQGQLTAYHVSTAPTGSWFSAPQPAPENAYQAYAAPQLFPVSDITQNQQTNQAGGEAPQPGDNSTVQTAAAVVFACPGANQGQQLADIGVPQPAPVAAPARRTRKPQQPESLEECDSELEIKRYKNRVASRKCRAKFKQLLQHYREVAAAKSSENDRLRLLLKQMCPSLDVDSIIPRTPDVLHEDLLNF
EBNA-1 inh conf: EBNA-1 (EBV) inhibition, confirmation | shares compounds with EBNA-1 inh | inhibition, % at 14.8 µM | Recombinant EBNA-1 DBD, Cy5-DNA fluorescence polarization | actives 35% (n = 830);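 active means mean inhibition across replicates above a set limit taken from the earlier primary screen, cut at about 28% in these data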
ZTA DNA inh trip: ZTA (EBV) inhibition, triplicate counter-screen; shares compounds with EBNA-1 inh; Zta-ZRE DNA binding, Cy5 fluorescence polarization; inhibition, % at 11.1 µM; 830 tested, under 10 active; AID 2328;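 active means mean inhibition over triplicates above a set limit taken from the primary EBNA-1 screen, cut at about 37% in these data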;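 further: purified full length Zta protein with Cy5 labeled ZRE DNA probe; inhibitors lower polarization by freeing the labeled DNA probe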
Each line names hits and unclear results; the compound was inactive in the other large screens (follow-up assays come after a bar, where shown).

Cc1cc(=O)oc2c3c(cc(OCC(=O)N4CCC[C@H]4C(=O)O)c12)OC(C)(C)CC3	EBNA-1 inh 174 | EBNA-1 inh conf inactive | ZTA DNA inh trip inactive
O=C(CSc1nnc(COc2ccc(Cl)cc2)n1Cc1ccco1)Nc1ccc(OCc2ccccc2)cc1	none (no result: PAFAH2 FP inh, PAFAH1B2 FP inh, EBNA-1 inh, PAFAH1B3 FP inh, ZTA counter)
COc1ccccc1C(=O)Nc1ccc(-c2nnn(CC(=O)NCc3ccco3)n2)cc1	EBNA-1 inh 42 | EBNA-1 inh conf 52 | ZTA DNA inh trip inactive
COc1ccc(-c2csc(N3C(=O)CNC3=S)n2)cc1	EBNA-1 inh 82 | EBNA-1 inh conf 44 | ZTA DNA inh trip inactive
CCn1c(CSc2nnc3ccccn23)nc2cc(C(=O)O)ccc21	PAFAH2 FP inh 60, PAFAH1B2 FP inh 49, EBNA-1 inh 45, PAFAH1B3 FP inh 44 | EBNA-1 inh conf 44 | ZTA DNA inh trip 82
c1ccc(-c2ccc(C3=Nn4c(nnc4-c4ccccc4)SC3)cc2)cc1	none (no result: PAFAH2 FP inh, PAFAH1B2 FP inh, EBNA-1 inh, PAFAH1B3 FP inh, ZTA counter)
CO[C@H]1C=CO[C@@]2(C)Oc3c(C)c(O)c4c(O)c(c5c(c4c3C2=O)NC2(CCN(CC(C)C)CC2)N=5)=NC(=O)C(C)=CC=C[C@H](C)[C@H](O)[C@@H](C)[C@@H](O)[C@@H](C)[C@H](OC(C)=O)[C@@H]1C	none (no result: rCAG binder, PAFAH2 FP inh, PAFAH1B2 FP inh, PAFAH1B3 FP inh)
COCCOC(=O)c1c(NC(=O)CNc2ccc(C)c(F)c2)sc(C(N)=O)c1C	EBNA-1 inh 42 | EBNA-1 inh conf inactive | ZTA DNA inh trip inactive
COc1ccc(C(=O)Nc2ccccc2-c2nnn(CC(=O)NCc3ccco3)n2)cc1	EBNA-1 inh 54 | EBNA-1 inh conf inactive | ZTA DNA inh trip inactive
N#Cc1c2c(c(NCc3cccnc3)n3c1nc1ccccc13)CCC2	EBNA-1 inh 77 | EBNA-1 inh conf 31 | ZTA DNA inh trip inactive
c1ccc(-c2ccc(C3=Nn4c(nnc4-c4cc(-c5ccccc5)n[nH]4)SC3)cc2)cc1	EBNA-1 inh 33 | EBNA-1 inh conf 52 | ZTA DNA inh trip inactive
COc1cccc(N2CC(O)=C(c3nc4ccccc4c(=O)[nH]3)C2=N)c1	EBNA-1 inh 67 (no result: rCAG binder) | EBNA-1 inh conf 125 | ZTA DNA inh trip inactive
Cc1ccc(C(=O)C2C(=O)c3ccccc3C2=O)cc1	none
O=C(Nc1ccc(S(=O)(=O)N2CCC(C(=O)NC3CCCCC3)CC2)cc1)c1ccco1	EBNA-1 inh 38 | EBNA-1 inh conf 34 | ZTA DNA inh trip inactive
COC(=O)[C@]1(C)CN(C(=O)OC(C)(C)C)C2=C1C(=O)C[C@](C)(C(=O)OC(C)(C)C)C2	none (no result: PAFAH2 FP inh, PAFAH1B2 FP inh, EBNA-1 inh, PAFAH1B3 FP inh, ZTA counter)
COc1cccc(NC(=O)C2CCCN(S(=O)(=O)c3ccc(-n4cnnn4)cc3)C2)c1 (stereo unspecified)	EBNA-1 inh 55 | EBNA-1 inh conf inactive | ZTA DNA inh trip inactive
Cn1c(N)c(C(=O)COC(=O)CSc2cccc3cccc(Cl)c23)c(=O)n(C)c1=O	EBNA-1 inh 32 | EBNA-1 inh conf 46 | ZTA DNA inh trip inactive
O=C(Nc1ccc(F)cc1)OCc1cn(Cc2ccc(C(F)(F)F)cc2)nn1	none (no result: PAFAH2 FP inh, PAFAH1B2 FP inh, EBNA-1 inh, PAFAH1B3 FP inh, ZTA counter)
COc1ccc(N2CCN(C(=O)c3ccc(C(C)(C)C)cc3)CC2)cc1	none
O=C(CSc1nccc(-c2cccs2)n1)Nc1ccc(Cl)cc1	none
COc1ncc(-c2c(-c3ccccc3OC)sc3ccccc23)cn1	none (no result: PAFAH2 FP inh, PAFAH1B2 FP inh, EBNA-1 inh, PAFAH1B3 FP inh, ZTA counter)
O=C(NCc1ccccc1)c1cccc(COc2ccc3c(c2)CCC3)c1	none
O=C(N/N=C/c1ccc(O)cc1)c1nc(-c2ccccc2)n(-c2ccccc2)n1	EBNA-1 inh 31 | EBNA-1 inh conf 31 | ZTA DNA inh trip inactive
Cc1ccc(-c2nnn(CC(=O)NCCc3ccc4c(c3)OCO4)n2)cc1	EBNA-1 inh 44 | EBNA-1 inh conf inactive | ZTA DNA inh trip inactive
COc1cc(NC(=O)CSc2nc3ccccc3c(=O)n2C)ccc1NC(=O)c1ccco1	EBNA-1 inh 40 | EBNA-1 inh conf 28 | ZTA DNA inh trip inactive
Cc1ccc(S(=O)(=O)N(CC(=O)Nc2ccc(C)cc2C)C(=O)N2CCN(C)CC2)cc1	none
Cc1ccc(Nc2nc(Oc3ccc(OCc4ccccc4)nn3)nc(N3CCOCC3)n2)cc1	EBNA-1 inh 32 | EBNA-1 inh conf inactive | ZTA DNA inh trip inactive
O=C(c1cc(-c2ccc(Cl)cc2)nc2ccccc12)N1CCN(c2ncccn2)CC1	none (no result: PAFAH2 FP inh, PAFAH1B2 FP inh, EBNA-1 inh, PAFAH1B3 FP inh, ZTA counter)
O=C(Cn1nnc(-c2ccccc2NC(=O)c2cccs2)n1)Nc1ccccc1	EBNA-1 inh 28 | EBNA-1 inh conf 47 | ZTA DNA inh trip inactive
CCCCn1c(CN2C(=O)c3ccccc3C2=O)nc2ccccc2c1=O	EBNA-1 inh 32 | EBNA-1 inh conf 31 | ZTA DNA inh trip inactive
CCCCNC(=O)C(NC(=O)c1cnccn1)C(=O)c1ccccc1 (stereo unspecified)	none (no result: PAFAH2 FP inh, PAFAH1B2 FP inh, EBNA-1 inh, PAFAH1B3 FP inh, ZTA counter)
O=C1[C@H]2[C@@H](c3ccc(F)cc3)N3C(=O)N(c4cccc(F)c4)C(=O)[C@@]3(Cc3ccccc3)[C@H]2C(=O)N1C1CCCCC1	EBNA-1 inh 81 | EBNA-1 inh conf inactive | ZTA DNA inh trip inactive
C[C@H](O)[C@@H]1C(=O)N2CCc3c([nH]c4c(-c5ccccc5)cccc34)[C@@H]2C[C@@H]1N(C)C(=O)Nc1cccc2ccccc12	none (no result: PAFAH2 FP inh, PAFAH1B2 FP inh, EBNA-1 inh, PAFAH1B3 FP inh, ZTA counter)
Cn1c(O)c(N=NC(=O)c2cc(-c3cccs3)nc3ccccc23)c2ccccc21	EBNA-1 inh 109 | EBNA-1 inh conf 82 | ZTA DNA inh trip inactive
Cc1cc(C)cc(NC(=O)C2CCCN(S(=O)(=O)c3c(C)noc3C)C2)c1 (stereo unspecified)	EBNA-1 inh 44 | EBNA-1 inh conf inactive | ZTA DNA inh trip inactive
O=C(CCN1C(=O)/C(=C/c2ccc(F)cc2)SC1=S)NCCc1ccc(O)cc1	none
CCn1c(COc2ccc(C)cc2)nnc1SCC(=O)c1ccc(-c2ccccc2)cc1	none (no result: PAFAH2 FP inh, PAFAH1B2 FP inh, EBNA-1 inh, PAFAH1B3 FP inh, ZTA counter)
O=C(CCN1C(=O)S/C(=C\c2ccc(Cl)cc2)C1=O)Nc1ccc(C(=O)O)cc1	none
COc1ccc(C)cc1NC(=O)CN1CCN(S(=O)(=O)c2ccc(C(C)C)cc2)CC1	none
N#CCC[C@H]1CC[C@]2(CCCN(C(=O)C3CCCC3)C2)O1	none (no result: PAFAH2 FP inh, PAFAH1B2 FP inh, EBNA-1 inh, PAFAH1B3 FP inh, ZTA counter)
CCCC(=O)Nc1ccc2nc(SCC(=O)Nc3ccc(N4CCOCC4)c(Cl)c3)sc2c1	EBNA-1 inh 67 | EBNA-1 inh conf 71 | ZTA DNA inh trip inactive
COc1ccc(CC2(CO)CCN(Cc3ccc(NC(C)=O)cc3)CC2)cc1	EBNA-1 inh 46 | EBNA-1 inh conf inactive | ZTA DNA inh trip inactive
NC(=S)N/N=C/c1ccc(/C=N/NC(N)=S)cc1	EBNA-1 inh 68 | EBNA-1 inh conf 34 | ZTA DNA inh trip inactive
Cn1cc(C2(C)CCOc3ccccc32)c2ccccc21 (stereo unspecified)	none (no result: PAFAH2 FP inh, PAFAH1B2 FP inh, EBNA-1 inh, PAFAH1B3 FP inh, ZTA counter)
CCCC[C@H]1C2CC(OC(=O)Nc3ccccc3Cl)C(C2)[C@H]2CCCCN21 (stereo partly specified)	none (no result: PAFAH2 FP inh, PAFAH1B2 FP inh, EBNA-1 inh, PAFAH1B3 FP inh, ZTA counter)
CC1(C(=O)NS(=O)(=O)c2ccc(Cl)cc2)CCN1C(=O)Cc1ccccc1 (stereo unspecified)	none (no result: PAFAH2 FP inh, PAFAH1B2 FP inh, EBNA-1 inh, PAFAH1B3 FP inh, ZTA counter)
COc1ccc(NC(=O)CCC(=O)c2cccs2)cc1S(=O)(=O)Nc1ccc(Cl)cc1	EBNA-1 inh 34 | EBNA-1 inh conf inactive | ZTA DNA inh trip inactive

From PubChem BioAssay
